The values below come from PubChem BioAssay (Tox21).

Molecules are shown by their SMILES. “And” between values parts separate entries of the source, which are not always exact repeats. Equal entries are not always repeated. Records with an inconclusive call do not appear. Entries that show only a call come without a potency. The source made the active and inactive calls. Unless noted, the call rests on the fitted dose curve.

Test system in the first assay: not listed separately
The assay is described as follows: qHTS assay to identify small molecule antagonists of the thyroid receptor (TR) signaling pathway (AID 743065; active means well fitted inhibition curve with a large enough effect in the repeat runs; further: nearly all actives have a fitted effect of over 55% in size; further: potency means the concentration at half of the fitted maximal effect). To be noted: GH3.TRE-Luc, T3-stimulated luciferase inhibition, 23.5 h; series mostly up to 70.3 µM. The essentials: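 GH3.TRE-Luc rat pituitary cells (two TREs driving luciferase) were dosed with compound, then stimulated with 1 nM T3 (final) for 23.5 h at 37 C. ONE-Glo luminescence was the read-out, with CellTiter-Fluor fluorescence as the cytotoxicity counter-screen.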
On the technique in general: In qHTS, concentration-response curves come from the screen itself.
Turning to `C=C1C[C@H]2[C@@H]3C=C(C)C4=CC(=O)CC[C@]4(C)[C@H]3CC[C@]2(C)[C@@]1(OC(C)=O)C(C)=O`, the Potency is 23.7 µM (active) and 15.7 µM (active).

As to `Cc1cccc(Nc2ccccc2C(=O)O)c1C`, the Potency was 21.1 µM (active) and 54.5 µM (active).

As to `OC[C@H]1O[C@@H]2O[C@H]3[C@H](O)[C@@H](O)[C@@H](O[C@H]4[C@H](O)[C@@H](O)[C@@H](O[C@H]5[C@H](O)[C@@H](O)[C@@H](O[C@H]6[C@H](O)[C@@H](O)[C@@H](O[C@H]7[C@H](O)[C@@H](O)[C@@H](O[C@H]1[C@H](O)[C@H]2O)O[C@@H]7CO)O[C@@H]6CO)O[C@@H]5CO)O[C@@H]4CO)O[C@@H]3CO`, the Potency entry is “inactive”.

`c1ccc2cc3ccccc3cc2c1`: the Potency entry was “inactive”.

On to `CN(C)CCCN1c2ccccc2Sc2ccc(Cl)cc21`, for which the Potency was 13.3 µM (active) and 15.4 µM (active).

`C[C@]12CC[C@@H]3c4ccc(O)cc4CC[C@H]3[C@@H]1CC[C@@H]2O`: the Potency was 27.3 µM (active) and 30.6 µM (active).

`CC1(C)O[C@@H]2C[C@H]3[C@@H]4C[C@H](F)C5=CC(=O)C=C[C@]5(C)[C@@]4(F)[C@@H](O)C[C@]3(C)[C@]2(C(=O)CO)O1`: the Potency result was “inactive”.

With `O=C(O)c1ccc(O)cc1`, the Potency entry is “inactive”.

As for `CCCCCC1C(=O)CCC1CC(=O)OC` (centres undefined), the Potency entry was “inactive”.

As to `CN(Cc1cnc2nc(N)nc(N)c2n1)c1ccc(C(=O)N[C@@H](CCC(=O)O)C(=O)O)cc1`, the Potency is 335 nM (active) and 54.5 nM (active).

With `C=CCCCCCCCCCC`, the Potency entry is “inactive”.

On to `Clc1ccc(Sc2cc(Cl)c(Cl)cc2Cl)cc1`, for which the Potency result was “inactive”.

As to `C=CCOC(=O)C(=C)C`, the Potency result is “inactive”.

As to `Nc1ccc(N)c(Cl)c1`, the Potency result is “inactive”.

For the compound `Nc1ccc2c(c1)C(=O)c1ccccc1C2=O`, the Potency result is “inactive”.

For `c1ccc2c(c1)ccc1cc3c(ccc4ccccc43)cc12`, the Potency result was “inactive”.

Turning to `CC(=O)[C@@]1(O)CC[C@H]2[C@@H]3C[C@H](C)C4=CC(=O)C=C[C@]4(C)[C@@]3(F)[C@@H](O)C[C@@]21C`, the Potency entry was “inactive”.

Regarding `COC(=O)C(C)Oc1ccc(Oc2ncc(C(F)(F)F)cc2Cl)cc1` (centres undefined), the Potency result was “inactive”.

Take `O=C(O)c1cc(=O)[nH]c(=O)[nH]1`: the Potency entry is “inactive”.

As to `Cc1ccc([N+](=O)[O-])c(C)c1`, the Potency entry was “inactive”.

`CC/C=C\C/C=C\C/C=C\CCCCCCCC(=O)O`: the Potency entry was “inactive”.

For `CC(=O)Nc1ccc2c(c1)Cc1cc(NC(C)=O)ccc1-2`, the Potency entry is “inactive”.

As to `Oc1ccc(C(c2ccc(O)cc2)C(Cl)(Cl)Cl)cc1`, the Potency was 27.2 µM (active) and 27.3 µM (active).

Consider `IC(I)I`, for which the Potency result was “inactive”.

As for `CCC(Cc1c(I)cc(I)c(N)c1I)C(=O)O` (centres undefined), the Potency result was “inactive”.

Turning to `CCC(=O)O[C@H]1[C@H](O[C@@H]2[C@@H](C)[C@H](O[C@H]3C[C@@](C)(OC)[C@@H](O)[C@H](C)O3)[C@@H](C)C(=O)O[C@H](CC)[C@@](C)(O)[C@H](O)[C@@H](C)C(=O)[C@H](C)C[C@@]2(C)O)O[C@H](C)C[C@@H]1N(C)C`, the Potency is 11.9 µM (active) and 36.1 µM (active).

Take `COc1ccc(-c2coc3cc(O)cc(O)c3c2=O)cc1`: the Potency was 61.1 µM (active).

Turning to `C[C@]12CC[C@@H]3c4ccc(O)cc4CC[C@H]3[C@@H]1CC[C@H]2O`, the Potency was 9.86 µM (active) and 24.3 µM (active).

The next assay concerns thyroid hormone receptor (rat, GH3 cells). Nature of the assay: qHTS assay to identify small molecule agonists of the thyroid receptor (TR) signaling pathway (AID 743066). To be noted: GH3.TRE-Luc cells, TR agonist luciferase, 24 h; series mostly up to 83.9 µM.
For the compound `C=C1C[C@H]2[C@@H]3C=C(C)C4=CC(=O)CC[C@]4(C)[C@H]3CC[C@]2(C)[C@@]1(OC(C)=O)C(C)=O`, the Potency result is “inactive”.

For `Cc1cccc(Nc2ccccc2C(=O)O)c1C`, the Potency result is “inactive”.

As for `OC[C@H]1O[C@@H]2O[C@H]3[C@H](O)[C@@H](O)[C@@H](O[C@H]4[C@H](O)[C@@H](O)[C@@H](O[C@H]5[C@H](O)[C@@H](O)[C@@H](O[C@H]6[C@H](O)[C@@H](O)[C@@H](O[C@H]7[C@H](O)[C@@H](O)[C@@H](O[C@H]1[C@H](O)[C@H]2O)O[C@@H]7CO)O[C@@H]6CO)O[C@@H]5CO)O[C@@H]4CO)O[C@@H]3CO`, the Potency entry is “inactive”.

For the compound `c1ccc2cc3ccccc3cc2c1`, the Potency entry was “inactive”.

Take `C[C@]12CC[C@@H]3c4ccc(O)cc4CC[C@H]3[C@@H]1CC[C@@H]2O`: the Potency entry is “inactive”.

Consider `CC1(C)O[C@@H]2C[C@H]3[C@@H]4C[C@H](F)C5=CC(=O)C=C[C@]5(C)[C@@]4(F)[C@@H](O)C[C@]3(C)[C@]2(C(=O)CO)O1`, for which the Potency entry was “inactive”.

As to `O=C(O)c1ccc(O)cc1`, the Potency entry was “inactive”.

With `CC[C@]12CCCN3CCc4c(n(c5ccccc45)[C@@](O)(C(=O)OC)C1)[C@@H]32`, the Potency result was “inactive”.

For the compound `CC1=CC(C)(C)Nc2ccccc21`, the Potency entry was “inactive”.

For `CCCCCC1C(=O)CCC1CC(=O)OC` (centres undefined), the Potency result was “inactive”.

In the case of `CN(Cc1cnc2nc(N)nc(N)c2n1)c1ccc(C(=O)N[C@@H](CCC(=O)O)C(=O)O)cc1`, the Potency entry is “inactive”.

Take `C=CCCCCCCCCCC`: the Potency result is “inactive”.

As for `Clc1ccc(Sc2cc(Cl)c(Cl)cc2Cl)cc1`, the Potency result was “inactive”.

On to `C=CCOC(=O)C(=C)C`, for which the Potency entry was “inactive”.

Take `Nc1ccc(N)c(Cl)c1`: the Potency entry is “inactive”.

Regarding `Nc1ccc2c(c1)C(=O)c1ccccc1C2=O`, the Potency entry is “inactive”.

Regarding `c1ccc2c(c1)ccc1cc3c(ccc4ccccc43)cc12`, the Potency entry is “inactive”.

Turning to `CC(=O)[C@@]1(O)CC[C@H]2[C@@H]3C[C@H](C)C4=CC(=O)C=C[C@]4(C)[C@@]3(F)[C@@H](O)C[C@@]21C`, the Potency entry was “inactive”.

Consider `COC(=O)C(C)Oc1ccc(Oc2ncc(C(F)(F)F)cc2Cl)cc1` (centres undefined), for which the Potency result was “inactive”.

`O=C(O)c1cc(=O)[nH]c(=O)[nH]1`: the Potency entry is “inactive”.

For `Nc1ccc(O)c(N)c1`, the Potency entry is “inactive”.

Regarding `Cc1ccc(/C(=C\CN2CCCC2)c2ccccn2)cc1`, the Potency entry is “inactive”.

For the compound `Cc1ccc([N+](=O)[O-])c(C)c1`, the Potency result is “inactive”.

On to `CC/C=C\C/C=C\C/C=C\CCCCCCCC(=O)O`, for which the Potency entry is “inactive”.

Consider `CC(=O)Nc1ccc2c(c1)Cc1cc(NC(C)=O)ccc1-2`, for which the Potency entry is “inactive”.

On to `Oc1ccc(C(c2ccc(O)cc2)C(Cl)(Cl)Cl)cc1`, for which the Potency result was “inactive”.

For `IC(I)I`, the Potency result was “inactive”.

In the case of `CCC(Cc1c(I)cc(I)c(N)c1I)C(=O)O` (centres undefined), the Potency result was “inactive”.

Turning to `CCC(=O)O[C@H]1[C@H](O[C@@H]2[C@@H](C)[C@H](O[C@H]3C[C@@](C)(OC)[C@@H](O)[C@H](C)O3)[C@@H](C)C(=O)O[C@H](CC)[C@@](C)(O)[C@H](O)[C@@H](C)C(=O)[C@H](C)C[C@@]2(C)O)O[C@H](C)C[C@@H]1N(C)C`, the Potency entry is “inactive”.

Regarding `COc1ccc(-c2coc3cc(O)cc(O)c3c2=O)cc1`, the Potency entry was “inactive”.

In the case of `C[C@]12CC[C@@H]3c4ccc(O)cc4CC[C@H]3[C@@H]1CC[C@H]2O`, the Potency result is “inactive”.
